These entries were drawn from the full list.
aSyn 5UTR act: Activators via SNCA 5'UTR binding, MLPCN | 300,000 compounds, 7.1% hits | alpha-synuclein 5'UTR reporter, activators screen | AID 1814, 2009 | activity score, % (tested at 7.5 µM), hits read low; in the data active means activity score below about -60%
Numbers stand for hits.

For Cc1ccc(/C=N/NC(=O)NC23CC4CC(CC(C4)C2)C3)o1 the results were aSyn 5UTR act -83.4.
For O=C(N/N=C/c1c(O)ccc2ccccc12)c1ccc(Br)o1 the results were aSyn 5UTR act inactive.
For Cc1[nH]n(C2=NCCS2)c(=O)c1N=Nc1cccc(C(F)(F)F)c1 the results were aSyn 5UTR act inactive.
`CCc1nnc(NC(=O)Nc2ccc(Cl)cc2)s1` gave aSyn 5UTR act -66.2.
For COc1ccccc1C(CCNCc1ccc(N(C)C)cc1)c1ccc(OC(C)C)cc1 (stereo not given) the results were aSyn 5UTR act inactive.
`OC(COc1ccc(-c2ccccc2)cc1)CN1CCOCC1` (stereo not given) gave aSyn 5UTR act -73.
For Clc1ccccc1-c1nc(-c2cccnc2)no1 the results were aSyn 5UTR act -104.
Screening CN1C(=O)NC(c2ccc(O)cc2)C(C(=O)c2cccs2)C1(O)C(F)(F)F (stereo not given) returned aSyn 5UTR act -100.
For COc1ccc2cc(-c3csc(-c4cccnc4)n3)ccc2c1 the results were aSyn 5UTR act -251.
Screening CC(/C=N/NC(=O)c1cc(-c2ccncc2)nc2ccccc12)=C\c1ccco1 returned aSyn 5UTR act inactive.
For CC1(C(=O)N/N=C/c2ccc([N+](=O)[O-])o2)CC1(Br)Br (stereo not given) the results were aSyn 5UTR act -96.
For COc1ccc(C(=O)c2ccsc2N)cc1 the results were aSyn 5UTR act -97.
Screening O=C(N/N=C/c1c[nH]c2ccccc12)c1cc(-c2ccccc2)n[nH]1 returned aSyn 5UTR act -72.
For Clc1ccc(-c2nnc(-c3ccccc3)o2)cn1 the results were aSyn 5UTR act -153.0.
For Cc1ccccc1OCc1n(CC(=O)OC2CC(C)CCC2C(C)C)c2ccccc2[n+]1C (stereo not given) the results were aSyn 5UTR act inactive.
Screening Cc1cc(/C=C2\SC(=S)N(Cc3ccco3)C2=O)c(C)n1-c1cccnc1 returned aSyn 5UTR act -181.
For Cc1ccn2cc(-c3cccc(NS(C)(=O)=O)c3)nc2c1 the results were aSyn 5UTR act -150.
CCc1ccc(NC(=O)c2n[nH]c(=O)c3ccccc23)cc1 was read as aSyn 5UTR act -84.0.
CN(C)c1ccc(/C=N\Nc2ccccn2)cc1 was read as aSyn 5UTR act -232.
For CN(C)c1nc(F)c(F)c(S(=O)(=O)c2ccccc2)c1F the results were aSyn 5UTR act -94.
For C=CCNc1nnc(Sc2ncccc2[N+](=O)[O-])s1 the results were aSyn 5UTR act -115.
`Cc1cccc2sc(NC(=O)C3CCCO3)nc12` (stereo not given) gave aSyn 5UTR act -125.9.
COc1ccc(/C=C/C(=O)Nc2ccccc2C(=O)O)cc1 was read as aSyn 5UTR act inactive.
`N#Cc1c(NC(=O)c2ccncc2)sc2c1CCC2` gave aSyn 5UTR act -66.
For CCc1c(C(=O)OCc2ccccc2)[nH]c(C)c1C the results were aSyn 5UTR act -117.
`O=C(NNC(=S)Nc1ccc(Cl)cc1)c1cccs1` gave aSyn 5UTR act -125.
Screening COc1ccc(OC)c(-c2csc(NC(=O)C3=NN(c4ccccc4)C(=O)CC3)n2)c1 returned aSyn 5UTR act -128.8.
For CC(C)CC(=O)Nc1ccc2oc(-c3cccnc3)nc2c1 the results were aSyn 5UTR act -120.
For Cc1ccccc1OCCNC(=O)c1ccc2ccccc2n1 the results were aSyn 5UTR act -149.
O=C(CSc1ccc(-c2ccccc2)nn1)c1cccs1 was read as aSyn 5UTR act -94.3.
Screening CC1(C)CC(=O)c2sc(NC(=O)C3COc4ccccc4O3)nc2C1 (stereo not given) returned aSyn 5UTR act -101.
For COc1cc(NC(=O)COc2ccccc2Cl)ccc1NC(=O)c1cccs1 the results were aSyn 5UTR act -113.
For Cc1cc(N)c(NC2=CC(=O)CC(C)(C)C2)cc1C the results were aSyn 5UTR act -107.7.
CCOc1cc(/C=C/C(=O)Nc2ccc(C(=O)NCCN(CC)CC)cc2)ccc1OCC(C)C was read as aSyn 5UTR act inactive.
Cc1ccc2oc(-c3ccc(NC(=O)CC(C)C)cc3)nc2c1 was read as aSyn 5UTR act -77.
Screening Cc1ccc(-c2cc(-c3ccccc3O)nc(N/N=C/c3cccnc3)n2)cc1 returned aSyn 5UTR act -99.6.
Screening CC(C)CCNC(=S)Nc1ccc(Br)cc1 returned aSyn 5UTR act -69.
`COc1ccc(-c2cc(C(=O)NCc3cccs3)no2)cc1` gave aSyn 5UTR act -170.
`N#C/C(=C\c1cc([N+](=O)[O-])c(N2CCOCC2)cc1N1CCOCC1)c1nc2ccccc2[nH]1` gave aSyn 5UTR act -92.
For Cc1cccc(OCc2nc3ccccc3c(=O)n2N)c1 the results were aSyn 5UTR act -71.
`CNc1oc(-c2ccccc2)nc1C#N` gave aSyn 5UTR act -62.3.
COc1ccccc1/C=N/NC(=O)c1csc(C)c1C was read as aSyn 5UTR act -78.
Screening O=C(N/N=C/c1ccc2c(c1)OCO2)c1ccc2c(c1)OCCO2 returned aSyn 5UTR act -136.1.
For Cc1ccc2oc(-c3cccc(NC(=O)c4ccccn4)c3)nc2c1 the results were aSyn 5UTR act -95.7.
Screening Brc1ccc(C2=CC(c3cccs3)n3ncnc3N2)cc1 (stereo not given) returned aSyn 5UTR act -106.7.
Screening COc1ccc2c(c1OC)CN1CCc3cc4c(cc3[C@@H]1[C@@H]2O)OCO4 returned aSyn 5UTR act -69.1.
`O=C(N/N=C/C(Cl)=C/c1ccccc1)c1ccco1` gave aSyn 5UTR act -158.
Screening O=C(O)/C(=C\C(=O)c1ccccc1)Nc1ccccc1 returned aSyn 5UTR act -90.5.
`C/C(NC(=O)c1ccccc1F)=C1\C(=O)C[C@@H]2[C@H]1C2(C)C` gave aSyn 5UTR act -174.
`O=C(Nc1ccc(NC(=O)c2ccccc2Cl)nc1)c1ccco1` gave aSyn 5UTR act -102.3.
`CCC(=O)Nc1nc2ccc3nc(C)sc3c2s1` gave aSyn 5UTR act -151.
For Cc1ccc(NC(=O)CSCc2ccc(F)cc2)cc1 the results were aSyn 5UTR act -81.
Screening O=C(N/N=C/c1ccc(N2CCOCC2)cc1)c1cccs1 returned aSyn 5UTR act -179.
For CCC1CCc2c(sc(NC(=O)c3cccnc3)c2C(N)=O)C1 (stereo not given) the results were aSyn 5UTR act -99.
Screening Cc1cc(C(=O)CSc2nnnn2C)c(C)n1C1CC1 returned aSyn 5UTR act -69.
Screening O=C(Nc1scc(-c2ccc(F)cc2)c1C(=O)O)c1ccco1 returned aSyn 5UTR act -77.
For CCCc1noc(-c2ccc(-c3ccccc3)cc2)n1 the results were aSyn 5UTR act -112.
Screening Cc1ccc(-c2noc(CNc3ccccc3)n2)cc1 returned aSyn 5UTR act -78.
`CC1Cc2ccccc2N1C(=O)Cc1cccs1` (stereo not given) gave aSyn 5UTR act inactive.
O=S(=O)(Nc1cccc(-c2ccc(N3CCCCCC3)nn2)c1)c1cccc(F)c1 was read as aSyn 5UTR act -107.9.
`COc1ccc(NC(=O)n2nc(OC(=O)c3cccs3)cc2N)cc1` gave aSyn 5UTR act -84.
For Cc1ccc(NC(=O)N2CCCC2)cc1Cl the results were aSyn 5UTR act -73.2.
Screening COc1ccc(-c2[nH]ncc2CN2CCC(O)(c3ccc(Cl)cc3)CC2)cc1 returned aSyn 5UTR act inactive.
`CCc1n[nH]c(=S)n1/N=C/c1c(C)nn(-c2ccccc2)c1Cl` gave aSyn 5UTR act inactive.
`Cc1ccc(-c2ccnc3c(Cl)c(C)nn23)cc1` gave aSyn 5UTR act inactive.
For Clc1ccc(-c2nnc(-c3cccnc3)o2)cc1 the results were aSyn 5UTR act -138.5.

High-throughput results from PubChem.
